± gives the standard deviation of the averaged measurements. Whole data set: some 33,000 sequences, median “E-score (rank enrichment, -0.5 to 0.5)” near -0.0028, cut for the highest 2% near 0.23. What follows is part of a selection rich in the highest values, with near analogues and random picks from the rest.
tested on: 2Sb-muMax20 (muMax20 with two 1,3-bis(methyl)benzene Cys staples, A13C/A17C and Q88C/A92C, C-terminal Lys); test: PBM 8-mer E-score (E-score (rank enrichment, -0.5 to 0.5)); higher = stronger preferential binding
Description: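 Protein binding microarray (universal PBM chip covering all 10-mers in fixed probe flanks) with chemically synthesized human Max(13-93) bHLH-LZ analogs (not full-length Max) bearing noncanonical residues (hArg, Tha, Aib, Nle at 65) and aromatic Cys staples. Read-out per 8-mer (and its reverse complement): E-score (rank-based enrichment, -0.5 to 0.5) and Z-score of median probe intensity.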

Going from CAGTTGAA to TAGTTGAA, the “PBM 8-mer E-score” value rises from 0.0124 ± 0.054 to 0.23 ± 0.012.

AAGTTGAA and AGAGAAGG are within error of each other in “PBM 8-mer E-score” value: 0.0152 ± 0.0042 for the first, -0.029 ± 0.046 for the second.

Going from TATAGATA to GATAGATA, the “PBM 8-mer E-score” value falls from 0.213 ± 0.042 to -0.0327 ± 0.03.

Going from CATAGATA to ATCGCTCA, the “PBM 8-mer E-score” value falls from 0.277 ± 0.041 to 0.0207 ± 0.008.

First: AGGAAGGC
Second: CCTGTTTA
The “PBM 8-mer E-score” value of the first is lower: -0.0526 ± 0.077 for the first, 0.137 ± 0.0084 for the second.

First: ACAAATGG
Second: AGAAATAT
The “PBM 8-mer E-score” value of the first is higher: 0.266 ± 0.032 for the first, 0.0844 ± 0.12 for the second.

ACAAAATC and ACAAAATA are within error of each other in “PBM 8-mer E-score” value: 0.0704 ± 0.00074 for the first, 0.193 ± 0.13 for the second.

Compared with AGAAATAC, ACAAATGT is higher in “PBM 8-mer E-score” value: 0.0203 ± 0.03 for the first, 0.148 ± 0.026 for the second.

ACAAAATG and AGAAATAG are within error of each other in “PBM 8-mer E-score” value: 0.238 ± 0.039 for the first, 0.232 ± 0.034 for the second.

CCAAAACG and ACAAAACC are within error of each other in “PBM 8-mer E-score” value: -0.0328 ± 0.043 for the first, 0.13 ± 0.14 for the second.

Going from ACAAAACG to CCAAATGG, the “PBM 8-mer E-score” value falls from 0.262 ± 0.006 to -0.0949 ± 0.091.

Compared with ACGTGGAC, AAAGAGGG is lower in “PBM 8-mer E-score” value: 0.15 ± 0.054 for the first, 0.0479 ± 0.037 for the second.

CTCGTATC and GCCCTGTA are within error of each other in “PBM 8-mer E-score” value: 0.0723 ± 0.026 for the first, 0.032 ± 0.063 for the second.

Compared with TTAATGAA, AGGACAGG is lower in “PBM 8-mer E-score” value: 0.115 ± 0.088 for the first, -0.1548 ± 0.00025 for the second.

First: TATAGCGA
Second: AGAAATGC
The “PBM 8-mer E-score” value of the first is lower: 0.0513 ± 0.037 for the first, 0.177 ± 0.015 for the second.

Going from AGAAATGG to AGAAATGA, the “PBM 8-mer E-score” value falls from 0.251 ± 0.033 to -0.0864 ± 0.0095.

ACCTGCGC and CCCAGCGA are within error of each other in “PBM 8-mer E-score” value: -0.114 ± 0.011 for the first, -0.132 ± 0.046 for the second.

Going from CCTCTACA to CAATCACG, the “PBM 8-mer E-score” value rises from 0.0181 ± 0.028 to 0.231 ± 0.021.

Going from AAATCACA to CAATCACA, the “PBM 8-mer E-score” value falls from 0.199 ± 0.0051 to 0.0918 ± 0.051.

Going from GATCTCCC to ATTGTAGC, the “PBM 8-mer E-score” value falls from 0.122 ± 0.056 to -0.106 ± 0.0083.

CGTCTCCA and AGTGGTAT are within error of each other in “PBM 8-mer E-score” value: -0.0564 ± 0.02 for the first, 0.0204 ± 0.062 for the second.

ATCCCCCC and CCCCCACA are within error of each other in “PBM 8-mer E-score” value: -0.321 ± 0.063 for the first, -0.26 ± 0.052 for the second.

First: TCCCCACA
Second: ATCCCCCA
The “PBM 8-mer E-score” value of the first is higher: 0.261 ± 0.055 for the first, -0.171 ± 0.032 for the second.

Compared with CTCCCCCA, ATCCCCAC is higher in “PBM 8-mer E-score” value: -0.142 ± 0.09 for the first, 0.301 ± 0.04 for the second.

First: CTCCCCAA
Second: ATCCCCAG
The “PBM 8-mer E-score” value of the first is higher: 0.309 ± 0.072 for the first, 0.0369 ± 0.07 for the second.

ATCCCCAT and CCCCCACG are within error of each other in “PBM 8-mer E-score” value: 0.118 ± 0.011 for the first, 0.0751 ± 0.11 for the second.

Compared with ATCCCCAA, CTCCCCAG is lower in “PBM 8-mer E-score” value: 0.301 ± 0.04 for the first, 0.162 ± 0.085 for the second.

First: ACTCGGAA
Second: ATGCACTG
The “PBM 8-mer E-score” value of the first is lower: -0.104 ± 0.083 for the first, 0.062 ± 9.2e-05 for the second.

Going from CCGCATAA to ATTTTAAA, the “PBM 8-mer E-score” value falls from 0.184 ± 0.0044 to 0.126 ± 0.03.

GGAGGACA and AGTTCGTA are within error of each other in “PBM 8-mer E-score” value: -0.0957 ± 0.0057 for the first, -0.119 ± 0.064 for the second.

Going from CAGGGGGG to ATAGCAAA, the “PBM 8-mer E-score” value rises from -0.241 ± 0.072 to 0.1715 ± 0.0012.

Compared with AGTCTGAC, TTCCCCAA is higher in “PBM 8-mer E-score” value: -0.0779 ± 0.015 for the first, 0.32 ± 0.021 for the second.

GTCCCCAC and GTCCCCAA are within error of each other in “PBM 8-mer E-score” value: 0.0697 ± 0.074 for the first, 0.0368 ± 0.035 for the second.

Compared with TCCCCAAA, CCCCCCAC is lower in “PBM 8-mer E-score” value: 0.372 ± 0.029 for the first, -0.238 ± 0.085 for the second.

Compared with CTCCCCAC, CCCCCAAA is lower in “PBM 8-mer E-score” value: 0.292 ± 0.041 for the first, -0.215 ± 0.027 for the second.

Compared with TTCCCAAA, TCCCCCAA is lower in “PBM 8-mer E-score” value: 0.0153 ± 0.013 for the first, -0.179 ± 0.0084 for the second.

First: AACAGATA
Second: ACCTCTGA
The “PBM 8-mer E-score” value of the first is higher: -0.0213 ± 0.017 for the first, -0.0896 ± 0.0083 for the second.

CAGACATG and ACTGCAGC are within error of each other in “PBM 8-mer E-score” value: -0.0511 ± 0.076 for the first, 0.0488 ± 0.072 for the second.

Compared with ACGCAACC, ACGCCCCT is higher in “PBM 8-mer E-score” value: -0.0577 ± 0.0052 for the first, 0.109 ± 0.11 for the second.

Compared with GCTAGAAA, ACAGAAAA is lower in “PBM 8-mer E-score” value: 0.197 ± 0.055 for the first, 0.083 ± 0.044 for the second.

First: ACAGAAAC
Second: ACAGAAAG
The “PBM 8-mer E-score” value of the first is lower: 0.126 ± 0.0055 for the first, 0.278 ± 0.04 for the second.

Compared with ACAGCAAC, ACAGCAAT is higher in “PBM 8-mer E-score” value: -0.0541 ± 0.075 for the first, 0.0979 ± 0.018 for the second.

Going from ACAGCAAG to ATCCCGAG, the “PBM 8-mer E-score” value falls from 0.24 ± 0.03 to -0.0644 ± 0.021.
